From PubChem BioAssay AID1159580 (chemical genetic matrix, 2015)
Among all 5,500 compounds or so, about 2,000 (36%) were called active. About 18% were inconclusive and are not listed. Cut-off read from the data, not from the text of the source: active = normalized growth mostly below about 0.91 (no sharp cut-off); inconclusive = no clear call, values can overlap the other calls; inactive = mostly above about 0.92. This is one part of the list.

Assay: chemical genetic growth profiling, strain panel (AID 1159580);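 note: tested at 20 µM; growth read once vehicle control cultures reached saturation at 30 °C; 1 = growth at the plate median or of vehicle wells; lower values mean less growth of the strain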
Settings: growth OD

Measured: normalized growth

COc1cc(S(C)=O)ccc1-c1nc2ncccc2[nH]1 (centres undefined)
inactive: S. cerevisiae deletion strains, locus YJR043C, strain POL32, hits give low values 1 | S. cerevisiae deletion strains, locus YJR075W, strain HOC1, hits give low values 0.983 | S. cerevisiae deletion strains, locus YKL009W, strain mrt4, hits give low values 1 | S. cerevisiae deletion strains, locus YKL068W, hits give low values 0.991 | S. cerevisiae deletion strains, locus YKL085W, strain MDH1 (second series), hits give low values 1 | S. cerevisiae deletion strains, locus YKL085W, strain MDH1, hits give low values 1 | S. cerevisiae deletion strains, locus YKL160W, strain elf1, hits give low values 0.947 | S. cerevisiae deletion strains, locus YKL190W, strain CNB1, hits give low values 0.991 | S. cerevisiae deletion strains, locus YKR001C, strain vps1, hits give low values 0.986 | S. cerevisiae deletion strains, locus YKR026C, strain gcn3, hits give low values 0.98 | S. cerevisiae deletion strains, locus YKR091W, strain srl3, hits give low values 0.959 | S. cerevisiae deletion strains, locus YLL001W, strain dnm1, hits give low values 0.919 | S. cerevisiae deletion strains, locus YLL026W, hits give low values 0.962 | S. cerevisiae deletion strains, locus YLL041C, strain sdh2, hits give low values 0.97 | S. cerevisiae deletion strains, locus YLR027C, strain aat2, hits give low values 0.98 | S. cerevisiae deletion strains, locus YLR039C, strain RIC1, hits give low values 1.03 | S. cerevisiae deletion strains, locus YLR058C, strain SHM2, hits give low values 0.993 | S. cerevisiae deletion strains, locus YLR102C, strain apc9, hits give low values 0.999 | S. cerevisiae deletion strains, locus YLR221C, strain rsa3, hits give low values 1.01 | S. cerevisiae deletion strains, locus YLR258W, strain gsy2, hits give low values 0.93 | S. cerevisiae deletion strains, locus YLR262C, strain YPT6 (second series), hits give low values 0.987 | S. cerevisiae deletion strains, locus YLR262C, strain YPT6, hits give low values 0.994 | S. cerevisiae deletion strains, locus YLR268W, strain sec22, hits give low values 0.999 | S. cerevisiae deletion strains, locus YLR320W, strain mms22, hits give low values 0.995 | S. cerevisiae deletion strains, locus YLR330W, strain CHS5, hits give low values 0.988 | S. cerevisiae deletion strains, locus YLR342W, strain FKS1 (second series), hits give low values 1 | S. cerevisiae deletion strains, locus YLR342W, strain FKS1, hits give low values 0.969 | S. cerevisiae deletion strains, locus YLR357W, strain rsc2, hits give low values 0.915 | S. cerevisiae deletion strains, locus YLR370C, strain arc18, hits give low values 0.974 | S. cerevisiae deletion strains, locus YLR371W, strain rom2, hits give low values 0.991 | S. cerevisiae deletion strains, locus YLR384C, strain iki3, hits give low values 0.961 | S. cerevisiae deletion strains, locus YLR418C, strain cdc73, hits give low values 1.04 | S. cerevisiae deletion strains, locus YML016C, strain PPZ1, hits give low values 1 | S. cerevisiae deletion strains, locus YML032C, strain rad52, hits give low values 0.989 | S. cerevisiae deletion strains, locus YML120C, strain ndi1, hits give low values 0.971 | S. cerevisiae deletion strains, locus YML124C, strain tub3, hits give low values 0.993 | S. cerevisiae deletion strains, locus YMR058W, strain fet3, hits give low values 0.982 | S. cerevisiae deletion strains, locus YMR078C, strain ctf18, hits give low values 0.989 | S. cerevisiae deletion strains, locus YMR125W, strain sto1, hits give low values 0.927 | S. cerevisiae deletion strains, locus YMR129W, hits give low values 0.979 | S. cerevisiae deletion strains, locus YMR205C, strain PFK2, hits give low values 0.93 | S. cerevisiae deletion strains, locus YMR223W, strain ubp8, hits give low values 0.998 | S. cerevisiae deletion strains, locus YMR231W, strain pep5, hits give low values 0.99 | S. cerevisiae deletion strains, locus YMR263W, strain SAP30, hits give low values 0.975 | S. cerevisiae deletion strains, locus YMR307W, strain GAS1, hits give low values 1.03 | S. cerevisiae deletion strains, locus YNL067W, strain RPL9B, hits give low values 1.01 | S. cerevisiae deletion strains, locus YNL071W, strain lat1, hits give low values 0.97 | S. cerevisiae deletion strains, locus YNL128W, strain TEP1, hits give low values 0.997 | S. cerevisiae deletion strains, locus YNL153C, strain GIM3, hits give low values 0.999 | S. cerevisiae deletion strains, locus YNL209W, strain ssb2, hits give low values 0.98 | S. cerevisiae deletion strains, locus YNL233W, strain BNI4, hits give low values 0.995 | S. cerevisiae deletion strains, locus YNL248C, strain rpa49, hits give low values 0.967 | S. cerevisiae deletion strains, locus YNL250W, strain rad50, hits give low values 0.991 | S. cerevisiae deletion strains, locus YNL271C, strain bni1, hits give low values 0.997 | S. cerevisiae deletion strains, locus YNL298W, strain CLA4, hits give low values 0.971 | S. cerevisiae deletion strains, locus YNL307C, strain MCK1, hits give low values 1 | S. cerevisiae deletion strains, locus YNL322C, strain KRE1 (second series), hits give low values 0.938 | S. cerevisiae deletion strains, locus YNL322C, strain KRE1, hits give low values 0.998 | S. cerevisiae deletion strains, locus YNR049C, strain mso1, hits give low values 0.966 | S. cerevisiae deletion strains, locus YNR052C, strain pop2, hits give low values 0.976 | S. cerevisiae deletion strains, locus YOL006C, strain TOP1, hits give low values 1.04 | S. cerevisiae deletion strains, locus YOL012C, strain htz1 1.02 | S. cerevisiae deletion strains, locus YOL147C, strain pex11, hits give low values 0.982 | S. cerevisiae deletion strains, locus YOR001W, strain rrp6, hits give low values 1.01 | S. cerevisiae deletion strains, locus YOR061W, strain CKA2, hits give low values 1.01 | S. cerevisiae deletion strains, locus YOR069W, strain VPS5, hits give low values 1 | S. cerevisiae deletion strains, locus YOR070C, strain gyp1, hits give low values 0.993 | S. cerevisiae deletion strains, locus YOR080W, strain dia2, hits give low values 0.982 | S. cerevisiae deletion strains, locus YOR083W, strain WHI5, hits give low values 0.936 | S. cerevisiae deletion strains, locus YOR106W, strain vam3, hits give low values 0.91 | S. cerevisiae deletion strains, locus YOR136W, strain idh2, hits give low values 0.986 | S. cerevisiae deletion strains, locus YOR144C, strain elg1, hits give low values 0.99 | S. cerevisiae deletion strains, locus YOR184W, strain ser1, hits give low values 0.998 | S. cerevisiae deletion strains, locus YOR265W, strain rbl2, hits give low values 0.967 | S. cerevisiae deletion strains, locus YOR270C, strain vph1, hits give low values 0.974 | S. cerevisiae deletion strains, locus YOR290C, strain snf2, hits give low values 0.951 | S. cerevisiae deletion strains, locus YOR316C, strain cot1, hits give low values 0.991 | S. cerevisiae deletion strains, locus YPL051W, strain arl3, hits give low values 0.943 | S. cerevisiae deletion strains, locus YPL055C, strain LGE1, hits give low values 0.925 | S. cerevisiae deletion strains, locus YPL078C, strain atp4, hits give low values 0.94 | S. cerevisiae deletion strains, locus YPL106C, strain sse1, hits give low values 0.947 | S. cerevisiae deletion strains, locus YPL240C, strain hsp82, hits give low values 0.985 | S. cerevisiae deletion strains, locus YPL241C, strain CIN2, hits give low values 0.992 | S. cerevisiae deletion strains, locus YPR119W, strain clb2, hits give low values 0.988 | S. cerevisiae deletion strains, locus YPR141C, strain kar3, hits give low values 0.999 | S. cerevisiae deletion strains, locus YPR163C, strain tif3, hits give low values 0.982 | S. cerevisiae deletion strains, locus YPR167C, strain met16, hits give low values 0.999 | S. cerevisiae deletion strains, strain wtn01, hits give low values 0.975 | S. cerevisiae strains, strain wild type, hits give low values 1
